Screening results from PubChem BioAssay.
HT1080NT lethal: qHTS for induction of synthetic lethality in tumor cells producing 2HG: qHTS for the HT-1080-NT fibrosarcoma cell line | HT-1080-NT fibrosarcoma viability, CellTiter-Glo ATP luminescence, 48 h | Potency, µM (highest dose often 46.1 µM), for inactives: top-dose activity, negative = less viability, usual class: cytotoxic | actives 1.6% (n = 360,000) | AID 686970, 2013;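 note: NT is the 2HG producing partner of a matched IDH1 knockdown line; potency is the fitted concentration of half-maximal effect; 0% = DMSO-treated cells and -100% = media-only wells without cells; nearly all actives have a fitted effect of over 55% in size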
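HT-1080-NT fibrosarcoma cells (2HG-overproducing), 750 cells/well in RPMI with 5% FBS, dosed after 2 h and incubated 48 h at 37C. CellTiter-Glo luminescence normalized to DMSO and no-cell wells; concentration-response curves fitted and classed.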
DT40 TDP1 CPT: qHTS for Inhibitors of human tyrosyl-DNA phosphodiesterase 1 (TDP1): qHTS in cells in presence of CPT; chicken DT40 Tdp1-/-;hTDP1 cells + 20 nM CPT, ATP luminescence, 48 h; Potency, µM (doses to about 46.2 µM), for inactives: top-dose activity change, negative = growth inhibition, usual class: inhibitors; actives 12% (n = 420,000); AID 686979, 2013; note: potency is the fitted concentration of half-maximal effect; nearly all actives have a fitted effect of over 55% in size
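Chicken DT40 Tdp1-/- cells complemented with human TDP1, 400 cells/well, exposed to compounds plus 20 nM camptothecin for at least 48 h at 37 C; viability read as ATP content by CellTiter-Glo luminescence.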
IL-1B inflam inh: qHTS for Inhibitors of Inflammasome Signaling: IL-1-beta AlphaLISA Primary Screen; THP-1 LPS/ATP IL-1B secretion, AlphaLISA, 16 h; hits give low values; activity change, % at 57.5 µM; actives 4.7% (n = 360,000); AID 743279, 2014; in the data active = activity change below about -50%; inconclusive = mostly about -30% to -49%
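THP-1 cells pretreated 1 hr with compounds (up to 57.5 uM final), then stimulated with LPS (250 ng/mL final) plus ATP (1.25 mM final); secreted IL-1B measured by AlphaLISA after 16 hr, decreased signal indicating inhibition.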
DT40 TDP1 no CPT: qHTS for Inhibitors of human tyrosyl-DNA phosphodiesterase 1 (TDP1): qHTS in cells in absence of CPT | actives 15% (n = 420,000) | AID 686978, 2013 | Potency, µM (doses to about 46.2 µM), for inactives: at the highest dose activity change, negative = growth inhibition, usual class: inhibitors | DT40 Tdp1-/- hTDP1 cells, no CPT, ATP luminescence, 48 h; note: potency is the fitted concentration of half-maximal effect; nearly all actives have a fitted effect of over 55% in size
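No-CPT arm: Tdp1-/-;hTDP1 DT40 cells (400/well) plus compounds, incubated ≥48 hr at 37 °C. Readout CellTiter-Glo luminescence.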
HT1080 IDH1KD tx: qHTS for induction of synthetic lethality in tumor cells producing 2HG: qHTS for the HT-1080-IDH1KD cell line; HT-1080 IDH1 knockdown viability, ATP luminescence, 48 h; Potency, µM (titrated, usually from 46.1 µM), for the others: at the top dose activity, negative = toxicity, actives largely listed as cytotoxic; actives 2% (n = 360,000); AID 686971, 2013;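 note: potency is the fitted concentration of half-maximal effect; 0% = DMSO wells and -100% = cell-free medium wells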
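% activity derives from luminescence (CellTiter-Glo), normalised to DMSO and no-cell wells. HT-1080-IDH1KD cells, 750/well, had 48 h compound exposure at 37 °C.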
Active calls of the source: *; u = inconclusive; x = no result shown; [ ] = dose if it differs, or a comment. In the library only some 19% were active in any assay of this set; here they are far more common. Unless noted, calls come from the whole dose curve; as a rule, active = well fitted curve in the direction sought with a large enough effect; inconclusive = small, poorly fitted or top-dose-only effect, or another doubt; inactive = no such curve, though single readings can be large; an effect the other way counts as inactive or inconclusive. Unless noted, % is set by controls: 0 for no effect and ±100 for the full control effect.

SMILES | HT1080NT lethal | DT40 TDP1 CPT | IL-1B inflam inh | DT40 TDP1 no CPT | HT1080 IDH1KD tx
Oc1ccccc1C1=Nc2ccccc2N=C(c2cccs2)C1 | -22.2% | -11.0% | -6.8 | -7.9% | u
Cc1ccc(NC(=O)CN2C(=O)NC3(CCCC3)C2=O)cc1S(=O)(=O)N1CCCCC1 | 13.5% | -9.4% | 2.5 | -23.6% | -1.0%
Cc1oc2c(C)c3oc(=O)c(CCC(=O)NCCCn4ccnc4)c(C)c3cc2c1C | -0.8% | u | u | u | -0.4%
Cc1n(CC(O)COC2CCCCC2)c2ccccc2[n+]1C (configuration not stated) | 9.7% | u | 10.6 | 13µM* | 1.4%
CC1(C)OC2CC3C4CC(F)C5=CC(=O)C=CC5(C)C4(F)C(O)CC3(C)C2(C(=O)CO)O1 (configuration not stated) | u | -3.7% | -50.3* | 1.5% | 34.9%
COc1ccc(-c2cc(C(=O)NCc3ccco3)c3ccccc3n2)c(OC)c1 | -6.4% | u | 14.8 | u | 2.1%
CCOc1ccc(CN(C)C(=O)[C@H](Cc2ccccc2)NC(=O)OCc2ccccc2)cc1OC | -1.4% | u | -76.8* | 20.6µM* | -21.3%
Cc1ccc(NC(=O)c2cccnc2)cc1S(=O)(=O)N1CCOCC1 | 3.0% | 3.5% | 18.8 | -24.2% | 1.3%
CC(C)C[C@@H](C(=O)NCc1ccco1)N1C(=O)N2CCc3c([nH]c4ccccc34)[C@@]2(C)C1=O | -14.6% | u | -1.2 | 5.17µM* | -22.0%
COc1ccccc1Nc1c2c(nc3ccc(NC(=O)c4cccc(OC)c4OC)cc13)CCCC2 | x | 5.8µM* | x | 13µM* | x
CCc1ccccc1NC(=S)N1CCC(NC(=O)c2ccc(OC)cc2)CC1 | 10.2% | 29.1% | 8.9 | -21.0% | 25.4%
Cc1ccccc1C(=O)N1CCC(C(=O)Nc2cccc(S(=O)(=O)N3CCCCC3)c2)CC1 | -2.2% | u | -12.5 | u | -2.3%
COC(=O)N/N=C/c1cn(CCOc2cccc(OC)c2)c2ccccc12 | -17.6% | u | -7.7 | 20.6µM* | 0.0%
O=C(c1ccc(Cn2c(=O)[nH]c3ccccc3c2=O)cc1)N1CCN(c2ccc(Cl)cc2)CC1 | u | 23.1µM* | -25.3 | 16.4µM* | u
COc1ccc(CN2C(=O)N(c3ccc(C)cc3)C(=O)C2CC(=O)Nc2ccccc2)cc1OC (configuration not stated) | x | -27.3% | x | u | x
O=C1CC(c2cc(Br)ccc2F)c2cc3c(cc2N1)CCC3 (configuration not stated) | 1.78µM* | 2.91µM* | 55.1 | 2.59µM* | 1.26µM*
CC(C)(C)NC(=O)C(c1ccsc1)N(CCc1ccccc1)C(=O)Cn1nnc2ccccc21 (configuration not stated) | -6.0% | u | 25.9 | -29.6% | 2.0%
COc1ccccc1CNC(=O)/C=C/c1ccc(Br)o1 | 15.3% | -10.5% | 7.9 | -3.3% | 21.0%
Cc1ccnn1CC(=O)N1CCOc2c(cc(-c3ncc(C(F)(F)F)cc3Cl)cc2OCC2CCCO2)C1 (configuration not stated) | x | -1.2% | x | -24.1% | x
CCc1ccc(CN2CCN(C(=O)c3ccco3)CC2)cc1 | -2.5% | u | u | -17.1% | -5.8%
O=C(NCC1CC1)c1cc2c(c(-c3cccc(-c4ccccc4F)c3)n1)[C@@H](CCO)N(C(=O)CC1CC1)C2 | 20.6µM* | 20.6µM* | -59.5* | u | u
COCC1CCCN(Cc2ccc3c(c2)CN(C(=O)c2sc(C)nc2C)CCO3)C1 (configuration not stated) | x | -10.7%[9.04 µM] | x | -15.5% | x
CN1CCN(C(=O)c2ccccc2Nc2ccc(SC(F)F)cc2)CC1 | -0.3% | u | -18.1 | 16.4µM* | 3.5%
CCCOc1cccc(-c2cc(C(=O)NN)c3ccccc3n2)c1 | -1.5% | 9.2µM* | 64.7 | 10.3µM* | u
CC1CN(C(=O)COC(=O)[C@@H](NC(=O)c2ccccc2Cl)C(C)C)CC(C)O1 (some centres not stated) | 7.0% | u | 28.4 | u | 0.7%
SMILES | HT1080NT lethal | DT40 TDP1 CPT | IL-1B inflam inh | DT40 TDP1 no CPT | HT1080 IDH1KD tx
O=C(NCCc1ccc(Cl)cc1)c1ccc(Cn2c(=O)[nH]c3ccccc3c2=O)cc1 | x | 6.51µM* | x | 3.66µM* | x
COc1cc(=O)n2c(c1C(=O)NC(C)c1ccco1)CCN(C(=O)c1ccc(F)cc1Cl)CC2 (configuration not stated) | x | -9.8% | x | 0.1% | x
CCCOc1ccc(NC(=O)C(=O)NCCCN2CCOCC2)cc1 | x | -19.6% | x | -18.3% | x
CCN(CC(=O)Nc1ccccc1C(F)(F)F)C(=O)CN1C(=O)NC2(CCCC2)C1=O | -6.2% | -7.9% | 20.5 | -33.5% | -0.8%
O=C(Nc1ccc(Br)cn1)c1ccc2ccccc2c1 | -6.8% | u | 22.0 | 14.6µM* | -15.0%
COc1ccccc1C(=O)Nc1cc2c(cc1N1CCOCC1)n(C)c(=O)n2C | x | -20.2% | x | -3.9% | x
CCOC(=O)c1c(NC(=O)c2nc(SCC)ncc2Cl)sc2c1CCCC2 | x | 11.2% | x | 7.0% | x
COCCOC(=O)C(C#N)c1nc2ccccc2nc1N1CCCC1 (configuration not stated) | 3.6% | -3.3% | -16.4 | -12.2% | 5.4%
COc1cccc(C(C)(O)c2nc(-c3ccc(S(C)(=O)=O)cc3)cs2)c1 (configuration not stated) | -16.7% | u | -10.5 | 18.4µM* | -29.1%
CCC1(C)CC(CCNS(=O)(=O)c2ccc(C)cc2)(c2ccc(C)cc2)CCO1 (configuration not stated) | u | 18.4µM* | -9.0 | 29.1µM* | u
OC(c1ccccn1)c1c[nH]c2ccccc12 (configuration not stated) | 0.3% | -9.6% | -0.8 | -21.0% | -1.4%
COC(=O)c1cc(S(=O)(=O)NCC2CCN(Cc3cc(C)ccc3C)CC2)c[nH]1 | -10.4% | u | -18.1 | u | -8.5%
O=C(c1ccc(Cl)c(Cl)c1)N1CCC(=O)N(C(COCc2ccccc2)Cc2ccccc2)CC1 (configuration not stated) | u | 16.4µM* | u | 23.1µM* | u
O=S(=O)(Nc1ccc2c(c1)OCO2)c1cccc(Br)c1 | 7.5% | -26.0% | -5.1 | -29.8% | 4.9%
CN(C1=C(NC(=O)c2ccc(Cl)cc2)C(=O)c2ccccc2C1=O)c1ccccc1 | -20.7% | 5.8µM* | -73.6* | 10.3µM* | -29.3%
Cc1ccccc1CN1C(=O)c2ccccc2S(=O)c2ccc(C(=O)N3CCOCC3)cc21 (configuration not stated) | x | 1.5% | x | 0.3% | x
O=C(OCc1ccc(Br)cc1)c1cc([N+](=O)[O-])ccc1N1CCOCC1 | u | 0.731µM* | 21.9 | 0.461µM* | 2.59µM*
COc1ccccc1Nc1c2c(nc3ccc(NC(=O)c4ccccc4F)cc13)CCCC2 | x | 5.17µM* | x | 16.4µM* | x
